Out of some 5,500 compounds screened, about 2,000 (36%) were called active. Roughly 18% stayed inconclusive and do not appear here. No stated cut-off is given here; in the data, active means normalized growth mostly below about 0.91 (no sharp cut-off); inconclusive means no clear call, values can overlap the other calls; inactive means mostly above about 0.92. This is one part of the list.
Experiment: chemical genetic growth profiling, strain panel (AID 1159580);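 further: tested at 20 µM; growth read once vehicle control cultures reached saturation at 30 °C; 1 = growth at the plate median or of vehicle wells; lower values mean less growth of the strain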
Conditions: S. cerevisiae deletion strains, growth OD
[1] = locus YHR030C, strain SLT2, active compounds read low
[2] = locus YHR079C, strain IRE1, active compounds read low
[3] = locus YJL095W, strain BCK1, active compounds read low
[4] = locus YJR066W, strain TOR1, active compounds read low
[5] = locus YLR113W, strain HOG1, active compounds read low
[6] = locus YNL183C, strain NPR1, active compounds read low
[7] = locus YOR231W, strain MKK1, active compounds read low
[8] = locus YPL256C, strain CLN2, active compounds read low

Measured: normalized growth

N[C@@H](CCC(=O)N[C@@H](CCSC(CC(=O)O)C(=O)O)C(=O)NCC(=O)O)C(=O)O (stereo partly specified)
inactive: locus YAL021C, strain ccr4, active compounds read low 0.991 | locus YAL026C, strain drs2, active compounds read low 1 | locus YAL030W, strain snc1, active compounds read low 0.992 | locus YBL061C, strain skt5, active compounds read low 0.989 | locus YBR009C, strain hhf1, active compounds read low 1.03 | locus YBR023C, strain chs3, active compounds read low 0.987 | locus YBR171W, strain sec66, active compounds read low 0.988 | locus YBR231C, strain swc5, active compounds read low 0.993 | locus YBR279W, strain paf1, active compounds read low 0.996 | locus YCL011C, strain gbp2, active compounds read low 0.995 | locus YCL016C, strain dcc1, active compounds read low 0.988 | locus YCL061C, strain MRC1, active compounds read low 1 | locus YCL069W, strain vba3, active compounds read low 0.997 | locus YCR088W, strain abp1, active compounds read low 0.988 | locus YDL005C, strain med2, active compounds read low 0.99 | locus YDL040C, strain nat1, active compounds read low 0.997 | locus YDR001C, strain nth1, active compounds read low 0.994 | locus YDR069C, strain doa4, active compounds read low 0.987 | locus YDR137W, strain rgp1, active compounds read low 0.987 | locus YDR159W, strain sac3, active compounds read low 0.996 | locus YDR195W, strain ref2 0.97 | locus YDR297W, strain sur2, active compounds read low 0.981 | locus YDR334W, strain swr1, active compounds read low 1 | locus YDR335W, strain msn5, active compounds read low 0.996 | locus YDR392W, strain spt3, active compounds read low 1.01 | locus YEL003W, strain gim4, active compounds read low 1.01 | locus YEL037C, strain rad23, active compounds read low 0.994 | locus YEL061C, strain CIN8 (second series), active compounds read low 0.998 | locus YER015W, strain faa2, active compounds read low 0.993 | locus YER016W, strain bim1, active compounds read low 0.978 | locus YER111C, strain swi4, active compounds read low 0.998 | locus YER155C, strain BEM2 (second series), active compounds read low 1.01 | locus YFR010W, strain ubp6, active compounds read low 1.02 | locus YGL167C, strain pmr1, active compounds read low 0.997 | locus YGL173C, strain kem1, active compounds read low 1.01 | locus YGL227W, strain vid30, active compounds read low 0.999 | locus YGL240W, strain doc1, active compounds read low 0.999 | locus YGL253W, strain hxk2, active compounds read low 0.991 | locus YHR013C, strain ard1, active compounds read low 1 | locus YHR027C, strain rpn1, active compounds read low 0.994 | [1] 0.999 | [2] 0.988 | locus YHR142W, strain chs7, active compounds read low 1 | locus YJL092W, strain hpr5, active compounds read low 1 | locus YJL095W, strain BCK1 (second series), active compounds read low 1.02 | [3] 1.01 | locus YJL115W, strain asf1, active compounds read low 1.01 | locus YJL129C, strain trk1, active compounds read low 0.99 | locus YJL154C, strain vps35, active compounds read low 0.992 | locus YJL164C, strain tpk1, active compounds read low 1.01 | locus YJL166W, strain qcr8, active compounds read low 0.994 | locus YJL187C, strain SWE1, active compounds read low 0.992 | [4] 0.997 | locus YKL160W, strain elf1, active compounds read low 0.984 | locus YKR026C, strain gcn3, active compounds read low 0.993 | locus YKR091W, strain srl3, active compounds read low 1 | locus YLL001W, strain dnm1, active compounds read low 1.01 | locus YLL026W, active compounds read low 1 | locus YLL041C, strain sdh2, active compounds read low 1.01 | locus YLR027C, strain aat2, active compounds read low 0.996 | [5] 1 | locus YLR221C, strain rsa3, active compounds read low 1.01 | locus YLR258W, strain gsy2, active compounds read low 1.01 | locus YLR262C, strain YPT6 (second series), active compounds read low 0.992 | locus YLR320W, strain mms22, active compounds read low 1.01 | locus YLR342W, strain FKS1, active compounds read low 0.99 | locus YLR357W, strain rsc2, active compounds read low 0.996 | locus YLR370C, strain arc18, active compounds read low 0.997 | locus YLR384C, strain iki3, active compounds read low 0.964 | locus YML120C, strain ndi1, active compounds read low 0.993 | locus YMR058W, strain fet3, active compounds read low 0.991 | locus YMR125W, strain sto1, active compounds read low 1.01 | locus YMR129W, active compounds read low 0.99 | locus YMR205C, strain PFK2, active compounds read low 1 | locus YMR231W, strain pep5, active compounds read low 0.995 | locus YNL071W, strain lat1, active compounds read low 1.01 | [6] 0.937 | locus YNL209W, strain ssb2, active compounds read low 0.981 | locus YNL248C, strain rpa49, active compounds read low 1.02 | locus YNL322C, strain KRE1 (second series), active compounds read low 0.979 | locus YNR049C, strain mso1, active compounds read low 0.997 | locus YOR001W, strain rrp6, active compounds read low 1.02 | locus YOR070C, strain gyp1, active compounds read low 0.999 | locus YOR080W, strain dia2, active compounds read low 0.982 | locus YOR083W, strain WHI5, active compounds read low 0.985 | locus YOR106W, strain vam3, active compounds read low 0.976 | [7] 0.991 | locus YOR265W, strain rbl2, active compounds read low 0.998 | locus YOR270C, strain vph1, active compounds read low 1.07 | locus YOR290C, strain snf2, active compounds read low 0.994 | locus YPL051W, strain arl3, active compounds read low 1 | locus YPL078C, strain atp4, active compounds read low 0.986 | locus YPL106C, strain sse1, active compounds read low 0.971 | locus YPL240C, strain hsp82, active compounds read low 1.01 | [8] 0.988

N#CC1=C(N)C(C#N)(C#N)C2(CCCCC2)C2CCCC=C12 (stereo unspecified)
inactive: locus YAR019C, strain CDC15, active compounds read low 0.984 | locus YBL105C, strain PKC1, active compounds read low 0.982 | locus YBR135W, strain CKS1, active compounds read low 0.979 | locus YBR136W, strain MEC1, active compounds read low 0.982 | locus YBR160W, strain CDC28, active compounds read low 0.982 | locus YDL017W, strain CDC7, active compounds read low 0.98 | locus YDL028C, strain MPS1, active compounds read low 0.985 | locus YDL101C, strain DUN1, active compounds read low 0.983 | locus YDL108W, strain KIN28, active compounds read low 0.988 | locus YDL132W, strain cdc53, active compounds read low 0.98 | locus YDL214C, strain PRR2, active compounds read low 0.993 | locus YDR052C, strain DBF4, active compounds read low 0.977 | locus YDR054C, strain cdc34, active compounds read low 0.973 | locus YDR226W, strain ADK1, active compounds read low 0.983 | locus YDR477W, strain SNF1, active compounds read low 0.982 | locus YER123W, strain YCK3, active compounds read low 0.984 | locus YER133W, strain GLC7, active compounds read low 0.978 | locus YFL009W, strain cdc4, active compounds read low 0.978 | locus YFL029C, strain CAK1, active compounds read low 0.973 | locus YFR003C, strain YPI1, active compounds read low 0.985 | locus YFR019W, strain FAB1, active compounds read low 0.985 | locus YFR028C, strain CDC14, active compounds read low 0.985 | locus YGR040W, strain KSS1, active compounds read low 0.971 | locus YGR052W, strain FMP48, active compounds read low 1.05 | locus YGR092W, strain DBF2, active compounds read low 0.958 | [1] 0.972 | [2] 0.989 | locus YHR082C, strain KSP1, active compounds read low 0.975 | locus YHR205W, strain SCH9, active compounds read low 0.953 | locus YIL147C, strain SLN1, active compounds read low 0.985 | [3] 0.951 | locus YJL128C, strain PBS2, active compounds read low 0.961 | locus YJL157C, strain FAR1, active compounds read low 0.991 | locus YJR016C, strain ILV3, active compounds read low 0.989 | locus YJR066W, strain TOR1 (second series), active compounds read low 0.969 | [4] 0.968 | locus YKL048C, strain ELM1, active compounds read low 0.985 | locus YKL067W, strain YNK1, active compounds read low 1 | locus YKL101W, strain HSL1, active compounds read low 0.98 | locus YKL193C, strain SDS22, active compounds read low 0.981 | locus YKL203C, strain TOR2, active compounds read low 1.02 | [5] 0.959 | locus YLR133W, strain CKI1, active compounds read low 1 | locus YLR403W, strain SFP1, active compounds read low 0.979 | locus YML070W, strain DAK1, active compounds read low 0.989 | locus YMR001C, strain CDC5, active compounds read low 0.98 | locus YMR205C, strain PFK2 (second series), active compounds read low 1 | locus YMR277W, strain FCP1, active compounds read low 0.985 | locus YNL006W, strain LST8, active compounds read low 0.99 | locus YNL020C, strain ARK1, active compounds read low 0.998 | locus YNL161W, strain CBK1, active compounds read low 0.979 | [6] 0.963 | locus YNL207W, strain RIO2, active compounds read low 0.971 | locus YNL222W, strain SSU72, active compounds read low 0.982 | locus YNL307C, strain MCK1 (second series), active compounds read low 0.995 | locus YOL078W, strain AVO1, active compounds read low 0.979 | locus YOL136C, strain PFK27, active compounds read low 0.99 | locus YOR061W, strain CKA2, active compounds read low 1 | locus YOR119C, strain RIO1, active compounds read low 0.995 | [7] 0.973 | locus YOR329C, strain SCD5, active compounds read low 0.979 | locus YPL031C, strain PHO85, active compounds read low 0.978 | locus YPL153C, strain RAD53, active compounds read low 0.96 | locus YPL204W, strain HRR25, active compounds read low 0.971 | locus YPL209C, strain IPL1, active compounds read low 0.988 | [8] 0.965 | locus YPR025C, strain CCL1, active compounds read low 0.98 | locus YPR106W, strain ISR1, active compounds read low 0.986 | locus YPR111W, strain DBF20, active compounds read low 0.987 | strain NNK1, active compounds read low 0.985 | strain TSCII, active compounds read low 0.979
